PubChem BioAssay AID493168 (National Center for Advancing Translational Sciences (NCATS), 2011)
Inconclusive results are not listed. Unmarked numbers belong to inactive results. Active and inactive are the calls of the source. Calls follow the shape of the dose curve; as a rule, active = well fitted inhibition curve with a large enough effect; inconclusive = small, poorly fitted or top-dose-only effect, or effect the other way; inactive = flat fitted curve, though single readings scatter.

biological target: Ubiquitin carboxyl-terminal hydrolase 2 (Homo sapiens) (UniProt O75604); assay: Confirmation Assay for Inhibitors of Ubiquitin-specific Protease USP2a Using CHOP2 as the Reporter; settings: USP2 core, Ub-CHOP2 coupled reporter fluorescence; series mostly up to 38.3 µM; activity change, negative = inhibition: at the top concentration; also: nearly all actives have a fitted effect of over 55% in size;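 as to activity change, negative = inhibition: plate controls were DMSO wells for no effect and full inhibition by NEM control for full effect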
Sequence (O75604 whole entry, looked up): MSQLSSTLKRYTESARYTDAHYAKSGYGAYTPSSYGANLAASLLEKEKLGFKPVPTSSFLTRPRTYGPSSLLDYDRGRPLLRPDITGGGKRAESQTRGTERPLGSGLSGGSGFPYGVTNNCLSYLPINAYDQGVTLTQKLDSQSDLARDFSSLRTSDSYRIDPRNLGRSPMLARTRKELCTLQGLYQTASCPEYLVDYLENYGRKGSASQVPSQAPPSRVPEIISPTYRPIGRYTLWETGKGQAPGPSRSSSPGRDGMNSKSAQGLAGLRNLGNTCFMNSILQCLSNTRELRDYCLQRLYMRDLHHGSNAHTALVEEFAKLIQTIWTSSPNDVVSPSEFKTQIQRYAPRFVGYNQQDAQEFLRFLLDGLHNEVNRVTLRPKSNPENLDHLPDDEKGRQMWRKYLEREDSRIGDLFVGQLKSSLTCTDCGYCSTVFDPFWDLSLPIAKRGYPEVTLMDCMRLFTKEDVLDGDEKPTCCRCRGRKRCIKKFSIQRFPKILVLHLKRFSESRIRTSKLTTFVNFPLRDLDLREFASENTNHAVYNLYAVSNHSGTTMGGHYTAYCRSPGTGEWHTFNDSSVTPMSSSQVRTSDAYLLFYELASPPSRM
How it was run: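 USP2 core (10 nM final) was preincubated with compound for 30 min at RT in Tris-HCl pH 8.0, CaCl2, beta-mercaptoethanol, CHAPS. Ub-CHOP2 and reporter substrate (25 nM final each) were added, and fluorescence (Ex 485/Em 531 nm) was read after 60 min.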
Potency is read from the fitted curve at half-maximal effect.

| SMILES | activity change, negative = inhibition [%] | Potency |
| --- | --- | --- |
| Cc1cccc2c1N(CCCOc1ccc(C(C)(C)C)cc1)C(=O)C2=O | -3.62 |  |
| CCCCCCCCCCC[N+](C)(C)CC/C=C1/c2ccccc2Sc2ccc(Cl)cc21 |  | 9.27 µM (active) |
| O=C(O)c1cccc(S(=O)(=O)NNc2ccccc2C(F)(F)F)c1 | 1.51 |  |
| C=CCn1c(NCc2cc(C)ccc2O)nc2ccccc21 | 0.219 |  |
| CCOc1ccc(CCn2c(-c3ccco3)nc3ccccc3c2=O)cc1OCC | 2.36 |  |
| CCOC(=O)CN1C(=O)S/C(=C/c2ccc(O)c([N+](=O)[O-])c2)C1=O | -2.79 |  |
| CCO[C@H]1OC(C(=O)N2CCCCCCC2)=C[C@@H](c2ccc(C(F)(F)F)cc2)[C@@H]1CCCO | 2.48 |  |
| O=C(NC(=S)N1CCCc2ccccc21)c1ccc([N+](=O)[O-])cc1 | -6.36 |  |
| O=C(OCC(=O)N1CCCCC1)c1cc2ccccc2cc1O | -2.25 |  |
| O=[N+]([O-])c1cc(-c2nnc(Nc3ccccc3)c3ccccc23)ccc1N1CCOCC1 | 4.53 |  |
| COc1ccc(O)c(-c2cc(-c3ccc(F)cc3)n[nH]2)c1 | -4.2 |  |
| COc1cc(/C=C(/C(=O)c2cccs2)c2nc3ccccc3[nH]2)ccc1O | -6.77 |  |
| Cc1ccc(C(=O)N/C(=C/c2ccco2)C(=O)Nc2cccc(C(=O)O)c2)cc1 | -4.3 |  |
| Cc1ccc(C(C)C)c(OCc2nn(CC(=O)c3ccc(OC(F)F)cc3)c3[n+]2CCCCC3)c1 | -5.42 |  |
| Cn1cccc1CC(=O)N/N=C/C=C/c1ccco1 | -10.7 |  |
| Nc1c(C(=O)Nc2ccc3c(c2)OCCO3)nnn1CCc1ccccc1 | -2.78 |  |
| Cc1cc(=O)n2[nH]c(-c3sccc3-n3c(C)ccc3C)cc2n1 | -6.92 |  |
| O=C(NC1CCCCC1)C(c1ccco1)N(Cc1ccco1)C(=O)c1ccco1 (centres undefined) | 1.34 |  |
| CCNc1sc(C(=O)c2cccs2)c(N)c1-c1nc2ccccc2s1 | -0.21 |  |
| FC(F)(F)c1cnc2c(c1)Nc1ccccc1S2 | 0.666 |  |
| N#Cc1c(NC(=O)CSc2ncnc3sccc23)oc(-c2ccco2)c1-c1ccco1 |  | 13.1 µM (active) |
| Cc1sc2nc(CN3CCN(c4ccc(O)cc4)CC3)[nH]c(=O)c2c1C | -4.34 |  |
| Cc1ccccc1C(=O)Nc1ccc2nc3n(c(=O)c2c1)CCC3 | -1.25 |  |
| Cc1ccc(S(=O)(=O)N2[C@@H](c3ccc(C(C)(C)C)cc3)C(C(=O)O)=CC[C@H]2c2ccc(C(C)C)cc2)cc1 |  | 9.27 µM (active) |
